{"source": "the supplement of paper PMC11732987", "about": "“Enantioselective OTUD7B fragment discovery through chemoproteomics screening and high-throughput optimisation” (Communications Chemistry, 2025)", "note": "Values without a mark were called inactive.", "data": [{"biological_target": "USP14 (UniProt P54578)", "sequence (P54578 whole entry, the tested form may be a part)": "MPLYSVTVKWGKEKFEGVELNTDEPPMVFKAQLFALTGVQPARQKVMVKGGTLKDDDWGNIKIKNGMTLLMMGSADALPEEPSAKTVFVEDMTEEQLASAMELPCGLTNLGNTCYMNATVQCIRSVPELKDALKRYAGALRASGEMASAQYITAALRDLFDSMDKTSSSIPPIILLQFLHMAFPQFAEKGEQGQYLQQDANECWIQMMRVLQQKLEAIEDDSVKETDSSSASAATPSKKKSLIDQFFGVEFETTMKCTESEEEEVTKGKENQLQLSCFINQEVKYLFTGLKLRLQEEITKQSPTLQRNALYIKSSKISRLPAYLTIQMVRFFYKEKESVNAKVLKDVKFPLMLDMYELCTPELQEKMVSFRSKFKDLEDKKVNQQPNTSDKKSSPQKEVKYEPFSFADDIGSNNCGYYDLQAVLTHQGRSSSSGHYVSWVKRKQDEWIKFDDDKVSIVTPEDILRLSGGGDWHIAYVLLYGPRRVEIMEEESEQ", "assay": "log2 ratio of Biotin-Ahx-Ub-VS probe labelling (fragment/DMSO); higher = less target engagement (more negative = stronger competition), active = hit call of the paper (q ≤ 0.05, log2 ratio ≤ -1)", "settings": "compound concentration: 200 uM; treatment time: 3 h", "description": "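Competitive ABPP in HEK293T cell lysate. Lysates were treated with each chloroacetamide fragment at 200 µM for 3 h, then with Biotin-Ahx-Ub-VS (0.5 µM, 1 h), NeutrAvidin-enriched and analysed by diaPASEF LC-MS/MS. Protein LFQ was median-normalised; average log2 ratio is fragment/DMSO from an unpaired t-test (n=3 treated, n=44 DMSO). Hits: q ≤ 0.05, log2 ratio ≤ -1, unique peptides ≥ 2.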", "values": [{"smiles": "O=C(CCl)N1CCCC1c1ccsc1", "note": "(stereo not given)", "log2 ratio of Biotin-Ahx-Ub-VS probe labelling": -0.248}, {"smiles": "CNC(=O)C1(NC(=O)CCl)CCCCC1", "log2 ratio of Biotin-Ahx-Ub-VS probe labelling": -0.0905}, {"smiles": "Cc1cccc(NC(=O)CCl)c1C", "log2 ratio of Biotin-Ahx-Ub-VS probe labelling": -0.488}, {"smiles": "O=C(CCl)N1CCOCCC1c1ccccc1", "note": "(stereo not given)", "log2 ratio of Biotin-Ahx-Ub-VS probe labelling": -0.111}, {"smiles": "Cc1ccccc1OCC(=O)N1CCN(C(=O)CCl)CC1", "log2 ratio of Biotin-Ahx-Ub-VS probe labelling": -0.131}, {"smiles": "Cc1cc(C2CCCN2C(=O)CCl)nn1C.Cl", "note": "(stereo not given)", "log2 ratio of Biotin-Ahx-Ub-VS probe labelling": -0.361}, {"smiles": "O=C(CCl)N1CCC(c2ccn[nH]2)C1", "note": "(stereo not given)", "log2 ratio of Biotin-Ahx-Ub-VS probe labelling": -0.0963}, {"smiles": "COCC[C@@H](NC(=O)CCl)c1ccccc1", "log2 ratio of Biotin-Ahx-Ub-VS probe labelling": 0.0709}, {"smiles": "Cc1n[nH]c2c1CN(C(=O)CCl)CC2", "log2 ratio of Biotin-Ahx-Ub-VS probe labelling": -0.903}, {"smiles": "O=C(O)C1Cc2ccccc2CN1C(=O)CCl", "note": "(stereo not given)", "log2 ratio of Biotin-Ahx-Ub-VS probe labelling": -0.621}, {"smiles": "CC(NC(=O)CCl)c1cnn(C2CC2)c1", "note": "(stereo not given)", "log2 ratio of Biotin-Ahx-Ub-VS probe labelling": -0.778}, {"smiles": "O=C(CCl)NCCC1COCCO1", "note": "(stereo not given)", "log2 ratio of Biotin-Ahx-Ub-VS probe labelling": -0.27}, {"smiles": "Cc1noc(N2CCN(C(=O)CCl)CC2)n1.Cl", "log2 ratio of Biotin-Ahx-Ub-VS probe labelling": 0.347}, {"smiles": "O=C(CCl)Nc1ccc2c(c1)OC(F)(F)O2", "log2 ratio of Biotin-Ahx-Ub-VS probe labelling": -0.0555}, {"smiles": "O=C(CCl)NC1CCOc2ccccc21", "note": "(stereo not given)", "log2 ratio of Biotin-Ahx-Ub-VS probe labelling": -0.937}, {"smiles": "CNC(=O)Cn1cc(NC(=O)CCl)cn1", "log2 ratio of Biotin-Ahx-Ub-VS probe labelling": -0.154}, {"smiles": "COc1cccc(CN(C)C(=O)CCl)c1", "log2 ratio of Biotin-Ahx-Ub-VS probe labelling": -0.252}, {"smiles": "Cl.O=C(CCl)N1CCc2ncncc2C1", "log2 ratio of Biotin-Ahx-Ub-VS probe labelling": -0.0964}, {"smiles": "O=C(CCl)N1CCc2[nH]c3ccccc3c2C1", "log2 ratio of Biotin-Ahx-Ub-VS probe labelling": "-1.05 (active)"}, {"smiles": "CC(=O)C1CCCCN1C(=O)CCl", "note": "(stereo not given)", "log2 ratio of Biotin-Ahx-Ub-VS probe labelling": -0.101}, {"smiles": "O=C(CCl)N1CCC2(CCC(O)CC2)CC1", "log2 ratio of Biotin-Ahx-Ub-VS probe labelling": 0.0657}, {"smiles": "CC(NC(=O)CCl)c1noc(Cc2ccccc2)n1", "note": "(stereo not given)", "log2 ratio of Biotin-Ahx-Ub-VS probe labelling": -0.411}, {"smiles": "O=C(CCl)Nc1cc(Cl)ccc1-n1cncn1", "log2 ratio of Biotin-Ahx-Ub-VS probe labelling": "-1.09 (active)"}, {"smiles": "CC(O)CC1CCN(C(=O)CCl)CC1", "note": "(stereo not given)", "log2 ratio of Biotin-Ahx-Ub-VS probe labelling": -0.442}, {"smiles": "Cc1ccc(CN(CCO)C(=O)CCl)cc1", "log2 ratio of Biotin-Ahx-Ub-VS probe labelling": -0.249}, {"smiles": "COc1ccc(Cl)cc1NC(=O)CCl", "log2 ratio of Biotin-Ahx-Ub-VS probe labelling": -0.655}, {"smiles": "NC(=O)C(Cc1ccccc1)NC(=O)CCl", "note": "(stereo not given)", "log2 ratio of Biotin-Ahx-Ub-VS probe labelling": -0.156}, {"smiles": "CS(=O)(=O)N1CCCN(C(=O)CCl)CC1", "log2 ratio of Biotin-Ahx-Ub-VS probe labelling": 0.105}, {"smiles": "O=C(CCl)N1CCN2C(=O)CCC2C1", "note": "(stereo not given)", "log2 ratio of Biotin-Ahx-Ub-VS probe labelling": 0.0904}, {"smiles": "Cl.O=C(CCl)N1CCn2ncc(O)c2C1", "log2 ratio of Biotin-Ahx-Ub-VS probe labelling": -0.588}, {"smiles": "Cc1nc(CNC(=O)CCl)c2ccccn12.Cl", "log2 ratio of Biotin-Ahx-Ub-VS probe labelling": 0.113}, {"smiles": "O=C(CCl)Nc1ccc(F)cc1F", "log2 ratio of Biotin-Ahx-Ub-VS probe labelling": -0.106}, {"smiles": "Cc1cccc2nc(CCNC(=O)CCl)cn12.Cl", "log2 ratio of Biotin-Ahx-Ub-VS probe labelling": -0.259}, {"smiles": "CC(c1ccccc1)N(C)C(=O)CCl", "note": "(stereo not given)", "log2 ratio of Biotin-Ahx-Ub-VS probe labelling": -0.237}, {"smiles": "O=C(CCl)NCc1noc(C2CC2)n1", "log2 ratio of Biotin-Ahx-Ub-VS probe labelling": -0.284}, {"smiles": "O=C(CCl)NC(Cn1ccccc1=O)c1ccccc1", "note": "(stereo not given)", "log2 ratio of Biotin-Ahx-Ub-VS probe labelling": -0.174}, {"smiles": "Cc1ccc(CC(NC(=O)CCl)c2ccccn2)cc1.Cl", "note": "(stereo not given)", "log2 ratio of Biotin-Ahx-Ub-VS probe labelling": -0.0182}, {"smiles": "COc1ccc(CN(C)C(=O)CCl)cc1", "log2 ratio of Biotin-Ahx-Ub-VS probe labelling": -0.544}, {"smiles": "CC(NC(=O)CCl)c1cc2n(n1)CCCC2.Cl", "note": "(stereo not given)", "log2 ratio of Biotin-Ahx-Ub-VS probe labelling": -0.363}, {"smiles": "N#Cc1cnn(-c2ccccc2)c1NC(=O)CCl", "log2 ratio of Biotin-Ahx-Ub-VS probe labelling": -0.345}]}]}
